CBFb-RUNX1 inh: blocks binding between human CBF-beta and RUNX1 | AlphaScreen CBFb-His/RUNX1-biotin binding, biochemical | Q01196+Q13951 | 230,000 tested, under 10 active | Potency, µM (top dose mostly 59.8 µM), for inactives: at the top dose activity, negative = inhibition, hits mostly inhibitors; further: % of control where 0% means no effect
Target sequence (Q01196 whole entry, looked up): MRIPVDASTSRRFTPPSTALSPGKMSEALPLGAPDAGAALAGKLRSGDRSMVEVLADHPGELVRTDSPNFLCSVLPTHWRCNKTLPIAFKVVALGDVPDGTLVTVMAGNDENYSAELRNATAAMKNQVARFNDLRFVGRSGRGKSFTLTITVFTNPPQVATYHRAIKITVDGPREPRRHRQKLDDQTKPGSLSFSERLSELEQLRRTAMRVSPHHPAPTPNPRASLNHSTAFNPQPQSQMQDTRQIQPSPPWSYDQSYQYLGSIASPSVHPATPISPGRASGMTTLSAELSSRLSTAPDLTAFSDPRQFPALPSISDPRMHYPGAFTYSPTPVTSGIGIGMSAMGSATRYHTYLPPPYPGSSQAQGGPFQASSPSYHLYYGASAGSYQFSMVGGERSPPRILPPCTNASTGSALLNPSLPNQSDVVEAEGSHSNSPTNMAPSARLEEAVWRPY
Target sequence (Q13951 whole entry, looked up): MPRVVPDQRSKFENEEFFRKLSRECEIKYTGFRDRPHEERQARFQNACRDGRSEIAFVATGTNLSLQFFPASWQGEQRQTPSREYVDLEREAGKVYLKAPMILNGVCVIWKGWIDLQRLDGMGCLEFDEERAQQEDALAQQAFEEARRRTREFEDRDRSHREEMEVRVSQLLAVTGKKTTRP
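Interaction loss through any mechanism counts as activity. Pre-formed complex of His-CBF-beta and biotin-RUNX1 (30 nM apiece) is incubated with compound 15 min, then with 50 ng nickel and 50 ng streptavidin beads for 90 min before AlphaScreen detection.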
PTAP TSG101 blk: blocks PTAP/TSG101 interaction to inhibit HIV-1 budding; Q99816; Fluorescence polarization, FITC-PTAP peptide / Tsg101 binding; Potency, µM (doses to about 115 µM), for inactives: at the top dose activity change, negative = inhibition, most hits filed as inhibitors; 340,000 tested, under 10 active; AID 493005; active means well fitted inhibition curve with a large enough effect in the main read-out, with a control signal flat, not every such curve was filed as active; inconclusive means small, poorly fitted or top-dose-only effect, or effect the other way, or a change in a side signal; inactive means no such curve, though single readings can be large or run the other way; further: potency means the concentration at half of the fitted maximal effect; % of control where 0% means no effect
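FP read-out: FITC-PTAP peptide, 50 nM final, binding Tsg101 binding domain, 10 uM final; 20 min, r.t.; 10 mM HEPES pH 7.5, 0.15 M NaCl, 0.01% Tween 20, 3 mM EDTA, 0.1 mM TCEP.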
MBNL1-CUG inh: MBNL1-poly(CUG) RNA binding inhibition. Potency, µM (top dose mostly 57.5 µM), without a hit: at the top dose activity change, negative = inhibition, hits mostly inhibitors. TR-FRET MBNL1-His/biotin-(CUG)12 binding, 665/545 ratio. 0.036% of 280,000 active; active means well fitted inhibition curve with a large enough effect in the signal ratio, with a control signal flat, not every such curve was filed as active; inconclusive means small, poorly fitted or top-dose-only effect, or effect the other way, or a change in a side signal; inactive means no such curve, though single readings can be large or run the other way; the % refers to the signal ratio; further: potency means the concentration at half of the fitted maximal effect; on the % scale 0 is the no-effect control and ±100 the full control effect
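MBNL1-His + Biotin-(CUG)12, cpd titration 92 nM–58 uM; Tb anti-His Ab 0.055 ng/ul, SA-XL665 5 nM (final); 60 min RT; ratiometric 665/545 nm, Ex 340 nm; normalized to buffer and full-complex controls.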
Vif-APOBEC3G blk: inhibitors of Vif-APOBEC3G interaction; Q9HC16; HeLa A3G-eYFP + Vif (tagged APOBEC3G with the HIV-1 protein that degrades it), YFP fluorescence, overnight; Potency, µM (titrated, usually from 46.1 µM), for inactives: at the highest dose activity, negative = active, usual class: inhibitors; 0.076% of 410,000 active; AID 602310; further: potency means the concentration at half of the fitted maximal effect; on the % scale 0 is the no-effect control and ±100 the full control effect; nearly all actives have a fitted effect of over 60% in size
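Read-out is eYFP fluorescence (Ex 488/Em 500-530) from Vif-expressing HeLa A3G-eYFP cells; more signal means A3G escaped Vif-mediated degradation. Cells plated overnight, compound pinned in, incubated overnight at 37 deg C.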
Vif-A3F inh: inhibitors of Vif-A3F interaction; HeLa A3F-eYFP + Vif (tagged APOBEC3F with the HIV-1 protein that degrades it), YFP fluorescence increase; Potency, µM (titrated, usually from 46.1 µM), for the others: at the highest dose activity, negative = active; 0.2% of 390,000 active; further: potency means the concentration at half of the fitted maximal effect; % of control where 0% means no effect; nearly all actives have a fitted effect of over 65% in size
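Fluorescence increase (Ex 488/Em 500-530) after overnight compound treatment at 37 deg C flags inhibition of Vif-driven A3F-eYFP loss in stable HeLa A3F-eYFP/Vif cells seeded overnight beforehand.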
Epigenetic reg: regulators of epigenetic silencing causing reporter derepression in mouse cells; Potency, µM (top dose mostly 53.9 µM), inactives show top-dose GFP activation, usual class: activators; murine LDR cells, GFP reporter derepression, 30 h; 0.2% of 280,000 active; further: potency means the concentration at half of the fitted maximal effect; % of control where 0% means no effect; nearly all actives have a fitted effect of over 60% in size
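GFP-positive cell count by laser-scanning cytometry (objects 20–120 um) after 30 h, 37 C compound exposure of murine LDR cells; reporter is CMV-GFP integrated at a silenced locus, inducible by HDAC or DNMT inhibitors.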
C127i cell count: changes parental c127i cell counts in epigenetic modulator counter-screen | shares compounds with Epigenetic reg | mouse c127i parental cells, fluorescent cell count, 30 h | Potency, µM, without a hit: at the highest dose fluorescent cell count, usual class: activators | 20% of 60 active
HCC4017 tox: reduces HCC4017 lung cancer cell viability among epigenetic modulators | HCC4017 NSCLC viability, CellTiter-Glo ATP luminescence, 72 h | Potency, µM (top dose mostly 46.1 µM), for inactives: at the top dose activity change, negative = cytotoxicity, most hits filed as cytotoxic | AID 493071 | shares compounds with Epigenetic reg | 30% of 45 active
H358 tox: H358 cytotoxicity of epigenetic modulator hits; shares compounds with Epigenetic reg; Potency, µM (titrated, usually from 46.1 µM), for the others: at the top dose activity change, negative = viability loss, usual class: cytotoxic; 30% of 45 active; AID 493074; H358 NSCLC viability, ATP luminescence, 72 h
An asterisk follows results filed as active; ? = inconclusive; / = no result given; [ ] = remark or other dose. Shown are actives, neighbours in structure and some others; about 0.37% of the full set was active somewhere. Unless noted, the call rests on the fitted dose curve; in most records, active means well fitted curve in the direction sought with a large enough effect; inconclusive means small, poorly fitted or top-dose-only effect, or another doubt; inactive means no such curve, though single readings can be large; an effect the other way counts as inactive or inconclusive.

SMILES	CBFb-RUNX1 inh	PTAP TSG101 blk	MBNL1-CUG inh	Vif-APOBEC3G blk	Vif-A3F inh	Epigenetic reg	C127i cell count	others
CC(=O)N[C@@H](CSC(=O)[C@]1([C@@H](O)C(C)C)NC(=O)[C@H](C)[C@@H]1O)C(=O)O	13.5%[13.1 µM]	/	/	/	/	?	25.1µM*
O=S(=O)(Nc1nc2n(n1)C(c1ccccc1)C=C(c1ccc(Cl)cc1)N2)c1ccccc1 (stereo not given)	/	/	/	?	22.4µM*	-2.1%	/
COCc1nc2ccccc2n1Cc1ccccc1	5.5%	-5.9%	-0.1%	2.4%	-3.3%	0.7%	/
COc1cc(N)c(N)cc1OC	/	/	/	0.8%	/	/	/
CC(C)C(=O)N1CCN(c2ccc(NC(=O)c3ccc([N+](=O)[O-])o3)cc2Cl)CC1	1.4%	-0.2%	?	?	0.9%	?	?
O=c1c2ccccc2nc(COc2ccccc2)n1/N=C/c1c[nH]c2ccccc12	-0.4%	0.4%	-13.0%	-9.6%	?	10µM*	5.0%	HCC4017 tox=?;H358 tox=-26.6%
CC(C)(C)n1ncc2c(=O)n(Cc3ccc(SC(=O)O)cc3Cl)cnc21	/	/	/	2.8%	/	/	/
O=C1CN(c2nc(-c3ccccc3)c3cc(Cl)ccc3n2)c2ccccc2N1	5.2%	-0.2%	-18.6%	-0.2%	?	?	14.0%	HCC4017 tox=-25.8%;H358 tox=?
CC(C)(C)n1ncc2c(=O)n(Cc3ccccc3SC(F)(F)F)cnc21	/	/	/	-7.6%	/	/	/
Cc1c(Cl)cccc1-c1ccc(/C=C(\C#N)c2nc3ccccc3[nH]2)o1	/	/	/	?	12.6µM*	?	/
Nc1c(C(=O)Nc2ccc(S(=O)(=O)N3CCCC3)cc2)sc2nc3cc4c(cc3cc12)CCC4	2.5%	0.1%	3.7%	12.6µM*	10µM*	3.55µM*	/
Cc1cnc2ccccc2c1C	/	/	/	-3.0%	/	/	/
CC(C)c1ccc(Cn2cnc3c(cnn3C(C)(C)C)c2=O)cc1	/	/	/	0.9%	/	/	/
Cc1cc(=O)oc2cc(OCC(=O)N3c4ccccc4CC3C)ccc12 (stereo not given)	14.1%	-1.4%	-7.7%	3.98µM*	0.0%	2.8%	/
CSc1nsc(/C=C/Nc2cccc(Cl)c2)c1C#N	-8.8%	4.4%	45.8%	?	?	7.08µM*	10µM*	HCC4017 tox=-18.7%;H358 tox=-14.3%
NCCCC(N)CC(=O)NCC1NC(=O)C(CO)NC(=O)C(N)CNC(=O)C(C2CCN=C(N)N2)NC(=O)/C(=C\NC(N)=O)NC1=O (stereo not given)	18.2%	/	/	/	/	0.0%	/
CCCN1C(=O)S/C(=C\c2ccc(N3CCOCC3)cc2C)C1=O	2.7%	/	5.5%	/	/	0.0%	/
COc1ccc2c(C)cc(SCC(=O)N(C)C3CCS(=O)(=O)C3)nc2c1 (stereo not given)	-1.9%	24.4%	-4.8%	?	11.2µM*	10µM*	?	HCC4017 tox=-14.4%;H358 tox=-8.4%
CCN(CC)c1ccc2cc(C(N)=O)c(=O)oc2c1	-3.2%	6.0%	?	-5.9%	-12.6%	?	/
CCc1nnc(NC(=O)c2cccc(C(=O)Nc3nnc(CC)s3)n2)s1	5.3%	-4.3%	-7.3%	-1.8%	-12.4%	2.51µM*	6.0%	HCC4017 tox=0.499µM*;H358 tox=0.56µM*
CCCC(=O)N1CCN(c2ccc(NC(=O)c3ccc([N+](=O)[O-])o3)cc2Cl)CC1	-3.2%	-0.2%	/	?	-0.5%	?	4.0%	HCC4017 tox=1.77µM*;H358 tox=2.5µM*
CCc1ccc(NC(=O)/C(C#N)=C/c2ccncc2)cc1	/	2.6%	-3.7%	-1.7%	-0.2%	/	/
CN(C)C(=O)COC(=O)c1ccccc1OCC(=O)Nc1ccc(Br)cc1	/	/	/	2.6%	/	/	/
CN(C)S(=O)(=O)c1ccc2c(c1)/C(=C/c1cc3c([nH]1)CCCC3)C(=O)N2	-8.6%	?	/	?	?	7.94µM*	3.16µM*
CN1C2CCC1/C(=C/c1cccn1C)C(=O)/C2=C\c1cccn1C	-15.1%	?	?	?	22.4µM*	-3.0%	/
SMILES	CBFb-RUNX1 inh	PTAP TSG101 blk	MBNL1-CUG inh	Vif-APOBEC3G blk	Vif-A3F inh	Epigenetic reg	C127i cell count	others
CCCOc1cc(N(CC)CC)ccc1/C=C(/C#N)c1nc2ccc(C)cc2[nH]1	-0.4%	?	7.2%	?	3.16µM*	2.4%	2.51µM*
Cc1ccc(Oc2nc3ccccn3c(=O)c2/C=C(\C#N)c2nc3ccccc3s2)c(C)c1	/	/	/	1.7%	-7.4%	-1.0%	/
C=C(/C=C/c1ccc(N(C)C)cc1)c1nc2ccccc2s1	/	/	/	11.2µM*	/	/	/
COc1ccc(OC)c(Nc2nc3nonc3nc2N2CCCC(C)C2)c1 (stereo not given)	4.8%	1.7%	/	-5.4%	-8.8%	?	14.1µM*
CN=Cc1nc(-c2ccccc2)oc1O	-3.5%	-2.2%	?	1.3%	2.8%	0.0%	/
O=C(NN1C(=O)/C(=C/c2ccc(O)cc2)SC1=S)c1ccccc1O	/	30.0%	?	0.5%	-7.0%	/	/
CCN(CC)c1ccc(/C=C2/SC(=O)N(C(C)C)C2=O)o1	2.4%	?	9.8%	?	?	11.2µM*	/
Cn1cccc1/C=C1\Cc2ccccc2C1=O	-9.1%	0.8%	18.2%	7.2%	-2.6%	4.6%	/
CC(=O)c1c(C)nc(C)nc1NC(=O)Cc1ccccc1	-1.9%	-3.7%	?	5.1%	2.3%	-1.0%	/
COc1cc(OC)c(OC)cc1/C=C1\CC(C)C/C(=C\c2cc(OC)c(OC)cc2OC)C1=O (stereo not given)	/	?	8.4%	?	22.4µM*	/	/
Cc1cc(/C=C/c2ccccc2)nc2ccccc12	/	/	/	-10.5%	/	/	/
CC1(C)CC(=O)C2=C(C1)OC(N)=C(C#N)C2c1ccccc1 (stereo not given)	-0.7%	-3.8%	-6.8%	-5.3%	-0.5%	-2.9%	/

From PubChem BioAssay
